Screening results: PubChem BioAssay, several laboratories
Shown are actives, neighbours in structure and some others; about 3.1% of the full set was active somewhere.
MITF TRPM1 inh: inhibitors of MITF-driven TRPM1 promoter in melanoma cells; SK-MEL-5 TRPM1 promoter luciferase, 24 h; inhibition, % at 12.5 µM; 330,000 tested, 0.83% active; AID 488899;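 active means mean inhibition across replicates of 60% or more, whatever share of single replicates reaches that level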
Peg3 promoter: Peg3 promoter activity inhibition. HeLa PEG-Prom luciferase reporter, luminescence, overnight. AID 588405. 360,000 tested, 1.7% active. inhibition, % at 20 µM;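 active means inhibition of at least 50% at 20 µM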
ABHD5 PLIN5 PPI: ABHD5-PLIN5 protein interaction inhibition. Split G. princeps luciferase complementation, luminescence, 4 h. 360,000 tested, 0.78% active. Q00G26+Q8WTS1. inhibition, % at 4 µM;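 active means inhibition above the mean inhibition across every tested compound plus 3 SD, cut at about 22% in these data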;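 further: 0% = DMSO only wells and the 100% control is not disclosed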
Target sequence (Q00G26 whole entry, looked up): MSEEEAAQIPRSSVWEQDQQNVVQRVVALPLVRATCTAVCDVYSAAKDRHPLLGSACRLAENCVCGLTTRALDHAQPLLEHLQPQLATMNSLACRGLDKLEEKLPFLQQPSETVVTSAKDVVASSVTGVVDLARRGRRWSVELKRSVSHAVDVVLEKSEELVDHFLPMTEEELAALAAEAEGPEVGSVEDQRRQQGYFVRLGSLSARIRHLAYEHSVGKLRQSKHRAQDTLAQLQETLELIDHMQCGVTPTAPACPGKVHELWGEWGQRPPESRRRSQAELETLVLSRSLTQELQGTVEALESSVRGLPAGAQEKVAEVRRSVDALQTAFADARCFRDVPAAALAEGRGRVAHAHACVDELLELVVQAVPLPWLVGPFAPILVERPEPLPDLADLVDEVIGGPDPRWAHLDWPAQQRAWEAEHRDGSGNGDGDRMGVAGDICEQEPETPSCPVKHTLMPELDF
Target sequence (Q8WTS1 whole entry, looked up): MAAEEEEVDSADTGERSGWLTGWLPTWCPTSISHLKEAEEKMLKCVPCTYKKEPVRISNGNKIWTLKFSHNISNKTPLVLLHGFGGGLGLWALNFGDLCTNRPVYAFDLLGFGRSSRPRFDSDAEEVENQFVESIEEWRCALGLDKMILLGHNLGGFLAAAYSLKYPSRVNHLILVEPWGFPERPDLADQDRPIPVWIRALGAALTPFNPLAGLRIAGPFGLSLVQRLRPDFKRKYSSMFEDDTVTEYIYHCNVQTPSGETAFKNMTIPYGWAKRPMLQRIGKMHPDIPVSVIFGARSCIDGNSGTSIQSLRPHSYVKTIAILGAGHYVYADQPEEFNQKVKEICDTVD
CF NFkB block: blocks PAF-induced NF-kB reporter in cystic fibrosis cells. inhibition, % at 5 µM. AID 588850. 360,000 tested, 0.86% active. KKLEB NF-kB-GFP reporter, GFP fluorescence overnight;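 active means at least 50% inhibition at 5 µM, scaled per plate between neutral and stimulator controls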;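 further: PAF is a Pseudomonas aeruginosa culture filtrate used as stimulus; plate controls were PAF-stimulated DMSO wells for no effect and unstimulated DMSO wells for full effect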
KKLEB tox: CF airway cell cytotoxicity counter-screen; KKLEB CF airway cells viability, ATPlite luminescence, overnight; stronger effect = lower value; cells stimulated with P. aeruginosa culture filtrate; activity change (cytotoxicity), % at 5 µM; 360,000 tested, 0.36% active; AID 602141;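 active means corrected activity change at or below -50% at 5 µM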
HIF-2a inh: blocks HIF-2a reporter activity | 786-0 RCC cells HIF-2a reporter, luciferase luminescence, overnight | inhibition, % at 18.8 µM | 360,000 tested, 0.72% active;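 active means inhibition of the luminescence signal of 40% or more relative to plate controls, in a single-dose primary screen at 18.75 µM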
CF NFkB conf: CF NF-kB inhibition confirmation, single concentration; shares compounds with CF NFkB block; KKLEB CF airway cells, PAF-induced NF-kB-GFP fluorescence, overnight; inhibition, % at 5 µM; 1,300 tested, 64% active; AID 602472; in the data active means inhibition above about 40%;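 further: stimulus PAF is a Pseudomonas aeruginosa filtrate and not platelet activating factor; plate controls were DMSO wells with stimulus for no effect and unstimulated DMSO wells for full effect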
Numbers without * were called inactive; / = no result shown.

SMILES	MITF TRPM1 inh	Peg3 promoter	ABHD5 PLIN5 PPI	CF NFkB block	KKLEB tox	HIF-2a inh	CF NFkB conf
CNc1ccc2ncc(-c3ccc(OC)c(OC)c3)n2n1	/	28	1	76*	-19	17	104*
COC1(OC)C=CC(=O)C=C1NC(=O)c1ccccc1OC(C)=O	31	50*	23*	66*	6	-2	69*
Cc1cc(Br)cn2c(Cc3ccsc3)c(-c3ccco3)nc12	/	7	15	60*	-18	15	-3
CC1(C)CC(=O)c2sc(NC(=O)CCS(=O)(=O)c3ccccc3)nc2C1	/	17	4	68*	-12	-42	33
Cc1[nH]nc2nc(SCC(=O)NCCC3=CCCCC3)n(-c3ccc(Br)cc3)c(=N)c12	48	47	-11	63*	-34	-12	60*
COc1ccc(-n2ncc3c(N4CCN(Cc5ccccc5)CC4)ncnc32)cc1	-8	103*	2	66*	6	-215	74*
CN(Cc1ccccc1)S(=O)(=O)c1ccc2[nH]c(=O)ccc2c1	/	-5	-6	-12	-12	-7	/
COc1ccc(-c2ccc(F)cc2)cc1[C@H]1[C@H]2C=CC[C@@H](C)[C@@H]2C(=O)N1Cc1ccccc1	-12	16	-13	75*	-2	11	35
C/C(=N/Nc1ccccc1[N+](=O)[O-])c1ccc([N+](=O)[O-])cc1	-1	1	6	51*	-38	14	24
OC1COC(c2ccccc2)OC1C1OC(c2ccccc2)OCC1O (stereo not given)	-1	-1	5	4	9	0	/
COc1ccc(NC(=O)Nc2nnc(-c3ccncc3)s2)cc1	-32	-106	0	58*	-21	-174	53*
CCOC(=O)Cc1csc(NC(=O)NC2(C(F)(F)F)Oc3cc(Cl)c(Cl)cc3O2)n1	11	41	-1	-10	5	17	/
O=C(CSc1nc2[nH]ncc2c(=O)n1-c1ccccc1)NCCc1ccccc1	3	1	-1	-4	3	8	/
C=C1CC[C@@H]2[C@](C)(CO)[C@H](O)CC[C@@]2(C)[C@@H]1C/C=C1/C(=O)OCC1O (stereo not given in full)	59	-20	8	54*	-19	22	15
Cc1cc(N2C(=O)C(O)=C(C(=O)c3ccc(C)o3)C2c2cccc(Oc3ccccc3)c2)no1 (stereo not given)	-2	15	-21	51*	6	4	64*
COc1cc(NC(=O)c2cc3ccccc3cc2OC)ccc1NC(=O)c1cccs1	18	47	6	59*	17	-19	102*
CC(C)(O)C#Cc1ccc([C@@H]2C[C@H]3CN(c4ccccc4)C(=O)[C@]34CCCN24)s1	45	103*	-11	60*	-1	-7	44*
CCN(CC)c1ccc(/C=C/C(=O)c2cccnc2)cc1	-7	10	12	1	1	23	/
COc1nc(Cl)cn(-c2ccc(C)cc2)c1=O	0	-6	0	1	-7	4	/
CN(C)S(=O)(=O)c1ccc(NC=O)cc1	10	6	-4	-6	-8	11	/
CCOC(=O)c1c(C)[nH]c(C(=O)Nc2cc(OCC)c(N3CCOCC3)cc2OCC)c1C	15	29	-10	17	-12	-5	/
Cn1c2ccccc2c2cc([N+](=O)[O-])ccc21	0	-29	4	-110	7	-30	/
CCN(CC(=O)NCc1cccs1)S(=O)(=O)c1ccc(F)c(F)c1F	0	9	8	7	-32	19	/
CCC1CCC2(CC1)NC(CO)(CO)CO2 (stereo not given)	-4	-1	-8	8	-7	7	/
CCN(CC(=O)Nc1ccc(NC(C)=O)cc1)Cc1c(O)ccc2cc(Br)ccc12	-6	4	6	8	6	30	/
SMILES	MITF TRPM1 inh	Peg3 promoter	ABHD5 PLIN5 PPI	CF NFkB block	KKLEB tox	HIF-2a inh	CF NFkB conf
CCOC(=O)c1c(C)c2c(=O)[nH]cnc2n1-c1ccccc1	-9	-17	5	56*	-5	8	66*
Cc1c(C(=O)NCc2ccc(F)cc2)sc(=O)n1Cc1ccccc1	/	15	0	-23	2	-5	/
CCCCCCn1c(=O)n2n(c1=O)[C@@H]1CN(S(=O)(=O)c3ccc(C)cc3)C[C@]1(O)[C@@H](OC(=O)Nc1cccs1)C2	/	21	-17	9	14	13	/
CCN(C(=O)COC(=O)c1ccc([N+](=O)[O-])o1)c1cccc2ccccc12	44	35	-4	66*	-16	11	18
CCCCNc1c(-c2cccc(-c3ccc(OC)cc3)c2)nc2ccc(C)cn12	-3	69*	-12	68*	-23	-163	91*
CCc1ccc(NC(=O)CN2CCCN(S(=O)(=O)c3ccc(F)cc3)CC2)cc1	1	27	4	2	-2	14	/
O=C(Nc1ccccc1N1CCOCC1)c1cc(-c2ccco2)nc2ccccc12	7	60*	2	75*	-13	-7	87*
O=C1c2ccccc2C(=O)c2c1cccc2N(CCO)CCO	5	-14	0	-12	-4	-49	/
COc1ccc(-c2cc(=O)oc3cc(O)ccc23)cc1	-6	5	-16	82*	-4	-4	86*
Cc1ccc(S(=O)(=O)N/N=C\c2cn(CC(N)=O)c3ccccc23)cc1C	8	26	1	6	0	8	/
COc1ccccc1C=NNC(=O)NN=Cc1ccccc1OC	-41	-144	-10	-14	-23	-181	/
O=C(/C=C/c1ccccc1Cl)c1ccc(O)cc1	-12	-71	16	59*	-10	-237	-38
Nc1ccc2nc(-c3ccccc3)c(-c3ccccc3)nc2c1	12	8	-19	67*	-16	14	5
CC(C)C[C@@H]1NC(=O)[C@H](Cc2ccccc2)N(C)C(=O)[C@H](C)NC(=O)c2ccccc2NC(=O)[C@H](Cc2ccc(O)cc2)N(C)C1=O	18	52*	2	82*	-24	-8	94*
COc1ccc(C(=O)/C=C/c2ccccc2OC)c(OC(=O)c2ccc([N+](=O)[O-])cc2)c1	-7	-121	-1	-24	1	-151	/
CCCCOc1cc(NCc2ccccc2)c2ncn(C(C)C)c2c1	4	10	-10	60*	-8	1	22
